Most compounds without a hit are left out; they make up all but 6.6% or so of the library.
HT1080 IDH1KD tx: qHTS for induction of synthetic lethality in tumor cells producing 2HG: qHTS for the HT-1080-IDH1KD cell line; HT-1080 IDH1 knockdown viability, ATP luminescence, 48 h; Potency, µM (highest dose often 46.1 µM), most hits filed as cytotoxic; 360,000 compounds, 2% hits; AID 686971, 2013
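IDH1KD HT-1080 cells, 750/well, RPMI + 5% FBS; compound pinned after 2 h settling; 48 h, 37 °C; CellTiter-Glo luminescence; % activity normalised to DMSO and no-cell wells; curves fitted, classed by r2 and efficacy.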
HepG2 tox: qHTS for Inhibitors of TGF-b: Cytotox Counterscreen; HepG2 CAGA-GFP viability, ATP luminescence, 18 h; AID 588856, 2011; Potency, µM (top dose mostly 46.1 µM), hits mostly cytotoxic; 410,000 compounds, 0.76% hits
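CellTiter-Glo luminescence gave cytotoxicity after 18 hours at 37 degrees C. The cells were HepG2 CAGA-GFP in 1% FBS DMEM, stimulated with 500 pg/mL TGF-beta after compound addition. %Activity was normalised to no-cell wells (complete cell-killing) and DMSO (no toxicity), and curves were fitted and classified.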
TGFb inhibitor: qHTS for Inhibitors of TGF-b | HepG2 CAGA-GFP TGF-b/SMAD3 reporter, GFP fluorescence, 18 h; TGF-beta stimulated, 500 pg/mL final | Potency, µM (titrated, usually from 46.1 µM), most hits filed as inhibitors | 410,000 compounds, 1.2% hits | AID 588855, 2011; also: nearly all actives have a fitted effect of over 65% in size
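TGF-beta reporter screen: HEPG2 CAGA-GFP, 1% FBS, 500 pg/mL TGF-beta final, 18 h; per-cell GFP summed per well; curves fitted and categorized by class.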
KB-3-1 tox: qHTS assay for MDR1-selective chemotherapeutics: Primary screen using the parental adenocarcinoma cell KB-3-1; KB-3-1 viability, CellTiter-Glo ATP luminescence, 72 h; Potency, µM (highest dose often 46.1 µM), usual class: cytotoxic; 400,000 compounds, 1.4% hits; also: nearly all actives have a fitted effect of over 60% in size
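Parental KB-3-1 viability, qHTS format: 72 h compound exposure, 37 °C; CellTiter-Glo; media-only wells and DMSO plates as controls; concentration-effect fits on corrected data.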
KB-V1 MDR tox: qHTS assay for MDR1-selective chemotherapeutics: Primary screen using the drug-selected MDR subline cells KB-V1; Potency, µM (series often up to 46.1 µM), hits mostly cytotoxic; 400,000 compounds, 3.4% hits; AID 1347076, 2019; KB-V1 MDR cells viability, CellTiter-Glo, 72 h; also: nearly all actives have a fitted effect of over 60% in size
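Cytotoxicity via CellTiter-Glo luminescence after 72 h compound exposure at 37 degrees C. Cells: drug-selected KB-V1 line, DMEM phenol-red free plus 10% FBS. Compounds tested at multiple concentrations; normalized data fitted to concentration-effect curves.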
HT1080NT lethal: qHTS for induction of synthetic lethality in tumor cells producing 2HG: qHTS for the HT-1080-NT fibrosarcoma cell line; HT-1080-NT fibrosarcoma viability, CellTiter-Glo ATP luminescence, 48 h; Potency, µM (top dose mostly 46.1 µM), actives largely listed as cytotoxic; 360,000 compounds, 1.6% hits; AID 686970, 2013;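 also: NT is the 2HG producing partner of a matched IDH1 knockdown line; nearly all actives have a fitted effect of over 55% in size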
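Compounds were tested in concentration-response format on HT-1080-NT cells for 48 hours at 37 degrees C. Cell viability came from CellTiter-Glo luminescence; curves were classified by r2, response magnitude and activity.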
Hits are given with their value; i = inactive; ? = inconclusive; nt = not tested or not shown; ! = a repeat was not active. Calls follow the shape of the dose curve; as a rule, active = well fitted curve in the direction sought with a large enough effect; inconclusive = small, poorly fitted or top-dose-only effect, or another doubt; inactive = no such curve, though single readings can be large; an effect the other way counts as inactive or inconclusive.

SMILES	HT1080 IDH1KD tx	HepG2 tox	TGFb inhibitor	KB-3-1 tox	KB-V1 MDR tox	HT1080NT lethal
CCCCC(CC)CO (centres undefined)	i	i	i	i	i	i
CC1CCCN(C(=O)N2c3ccccc3Sc3ccccc32)C1 (centres undefined)	10µM	i	i	i	?	?
CCCCS(=O)(=O)c1oc(-c2ccc(F)cc2)nc1S(=O)(=O)c1ccccc1	nt	5.6µM	2.8µM	nt	nt	nt
CC(O)CN=c1cc(-c2ccccc2)oc2ccc(Cl)cc12 (centres undefined)	?	i	?	21µM	?	?
Cc1ccc(C(=O)C[n+]2cc(-c3ccc(C)cc3)n3c2CCCCC3)cc1	18µM	i	?	0.92µM	i	13µM
Cc1cc(NC(=O)CSc2nnc(C(F)(F)F)n2C)no1	i	i	i	i	i	i
CC(C)Oc1ccc(F)cc1-c1cc(C(=O)N2CCc3ccccc3C2)[nH]n1	i	i	14µM	i	i	i
CCOc1ccc(NC(=O)CSc2cc(C)c3ccccc3n2)cc1	nt	i	i	nt	nt	nt
COC(=O)[C@H](CC(C)C)N(Cc1ccccc1)S(=O)(=O)N(Cc1ccc(OC)cc1)[C@@H](CC(C)C)C(=O)OC	i	i	?	?	18µM!	i
CCOC(=O)[C@]12CCCC=C1N(Cc1cccc3ccccc13)C(=O)[C@H](CC(=O)N1CCSCC1)C2	i	nt	nt	i	18µM	?
Cc1oc2c(c(C)cc3oc(=O)c(CC(=O)NCCc4ccccc4)c(C)c32)c1C	nt	i	i	nt	nt	nt
Cc1nn(-c2ccccc2)c(N)c1Sc1cccc([N+](=O)[O-])c1	i	i	i	i	?	?
COc1ccccc1NS(=O)(=O)c1cc(NC(=O)c2ccccc2C)ccc1N1CCOCC1	i	i	?	i	8.2µM	i
COc1ccccc1-c1nn(Cc2ccccc2)cc1/C=C/C(=O)O	i	i	i	i	i	i
CCC(CO)Oc1cc(NCc2ccc(Cl)cc2)c2ncn(C(C)C)c2c1 (centres undefined)	i	i	?	i	i	i
CCc1nnc(SCC(=O)Nc2cccc(C(F)(F)F)c2)c2cc3oc(C)cc3n12	nt	i	i	i	i	nt
c1ccc(-n2nnc3c(N4CCOCC4)ncnc32)cc1	i	i	i	?	16µM	i
CN(c1cccc(Cl)c1)S(=O)(=O)c1cccc(C(=O)Nc2nc3ccccc3[nH]2)c1	?	i	i	15µM	?	?
O=C(N/N=C/c1ccc(N2CCOCC2)c([N+](=O)[O-])c1)c1ccc(F)cc1	i	i	i	i	i	i
COc1ccc(OC)c(CNC(=O)C2CCN(c3nc4ccccc4nc3C(F)(F)F)CC2)c1	nt	i	i	i	i	nt
CC1CCN(C(=O)Nc2ccc3nc(-c4ccco4)c(-c4ccco4)nc3c2)CC1	nt	i	?	i	?	nt
Cc1ccc(C2CC(=O)C=C(NCc3ccccc3)C2)cc1 (centres undefined)	20.6µM	i	i	14.6µM	20.6µM	?
Cc1ccc(SCc2cc(=O)[nH]c(Nc3nc(C)c4cccc(C)c4n3)n2)cc1	i	i	i	i	20.6µM	i
COC(=O)c1ccc(NC(=O)CC2C(=O)N(c3ccccc3)C(=O)N2Cc2cccs2)cc1 (centres undefined)	nt	i	i	nt	nt	nt
COc1ccc(NC(=O)CN2C(=O)C(c3ccccc3)=NC23CCC(C)CC3)cc1Cl (centres undefined)	nt	i	nt	nt	nt	nt
SMILES	HT1080 IDH1KD tx	HepG2 tox	TGFb inhibitor	KB-3-1 tox	KB-V1 MDR tox	HT1080NT lethal
CCOc1ncccc1C(=O)NCc1cccc(OC)c1	i	i	i	i	?	i
Cn1c(=S)c2[nH]c(SCC3CCCO3)nc2n(C)c1=O (centres undefined)	i	11.2µM	?	?	i	i
CCOC(=O)C1CCN(c2nc3c(S(=O)(=O)c4ccccc4)nnn3c3ccc(Cl)cc23)CC1	nt	i	i	i	i	nt
CC(C)c1ccc(NC(=O)Nc2nc(C(C)N)cs2)cc1 (centres undefined)	20.6µM	i	17.8µM	i	i	?
Cc1nc2nc(SCC(=O)NC(C)c3ccccc3)nn2c(C)c1Cc1c(F)cccc1Cl (centres undefined)	nt	i	i	i	i	nt
CN(CC(=O)NC(=O)NCc1ccco1)Cc1nc2ccccc2c(=O)[nH]1	11.2µM	i	?	i	i	?
O=C(O)CSC1=NS(=O)(=O)c2ccccc21	nt	i	i	i	i	nt
O=C(CCOc1ccccc1)N(Cc1cccnc1)c1nc2c(F)cc(F)cc2s1	nt	i	?	nt	nt	nt
Cc1c(Cl)cccc1Nc1nc(N)nc(CSCCO)n1	i	i	i	i	i	i
CCOC(=O)[C@]12CCCC=C1N(CCC1=CCCCC1)C(=O)[C@H](CC(=O)NCC1CCCCC1)C2	23.1µM	nt	nt	16.4µM	14.6µM	?
COc1cc(Cn2c3ccc(NC(=O)NCc4ccc(F)cc4)cc3c(=O)n2C)ccc1F	?	i	?	9.2µM	i	?
COc1cccc(C(c2c(NC(=O)c3ccco3)sc(C)c2C)N2CCOCC2)c1 (centres undefined)	i	i	?	23.1µM	?	i
O=C(CN1CCN(S(=O)(=O)c2ccccc2)CC1)NC(=O)NC1CCCCC1	i	i	i	i	i	i
Cc1nn(CC(C)C(=O)N2CCN(S(=O)(=O)c3ccc(Cl)cc3)CC2)c(C)c1C (centres undefined)	i	i	i	i	20.6µM	i
CCOC(=O)c1cnc2c(ccc3ccccc32)c1Nc1ccc(C(C)=O)cc1	nt	i	i	?	16µM	nt
CCn1cc(C(=O)NCC(OC)OC)c(=O)c2cc(S(=O)(=O)N3CCC(C)CC3)ccc21	i	i	i	13µM	i	i
Cc1ccc(CN2CCN(C3CCN(S(=O)(=O)N(C)C)CC3)C(=O)C2=O)cc1	nt	i	i	i	i	nt
CSc1nc2nc3c(cn2n1)C(=O)CC(c1ccccc1)C3 (centres undefined)	i	i	i	i	13µM	i
O=c1c(Cc2ccc(Cl)cc2Cl)c(O)ccn1CC(F)(F)F	i	i	i	i	i	i
Cc1cc(C(O)c2ncc(-c3ccccc3C)[nH]2)ccc1F (centres undefined)	i	i	i	i	i	i
COc1ccc(CNC(=O)c2cnc3sc(N4CCCCCC4)nn3c2=O)cc1	nt	i	i	nt	nt	nt
O=C(/C=C/c1ccc([N+](=O)[O-])s1)N1CCCCC1	23µM	11µM	13µM	15µM	?	?
CCN1CCN(c2nc3c(c(=O)[nH]c(=O)n3C)n2CCSc2nc3ccccc3s2)CC1	i	i	i	i	i	i

Assay outcomes as filed in PubChem BioAssay.
